We go through 21 molecules from PubChem BioAssay (EPA / NIEHS).

The source made the active and inactive calls. How the source made its calls: active means hit-call score of the fitted dose curve at least 0.9, where 1 is the maximum; inactive means score below 0.9.

This test in a line: CCTE_Shafer_MEA_acute_burst_duration_mean: CCTE's Neural Acute Assay for Mean Burst Duration, Shafer Lab (AID 2284014). As for the experimental part: CCTE_Shafer_MEA_acute assay is conducted using Axion Biosystems 48 well microelectrode array (MEA) plates and Maestro recording system. Each well of the MEA plate contains a grid of 16 microelectrodes embedded in the culture surface. Electrically active cells, such as neurons, can be cultured over the electrodes, and electrical activity in these cells can be recorded extracellularly. The spontaneous firing of neurons is captured from each electrode on a microsecond timescale providing both temporally and spatially precise data. […] The CCTE_Shafer_MEA_acute assay uses primary cultures of rat cortical neurons. As these cultures mature over time, neural networks develop functional activity and form cohesive networks in which electrical activity can be highly coordinated. Baseline 40-minute recordings are made on days post-plating 13 or 15, followed by a secondary 40-minute recording after chemical exposure.CCTE_Shafer_MEA_acute_burst_duration_mean is a component of the CCTE_Shafer_MEA_acute assay. It measures the average time from the first spike (action potential firing) to the last spike in a single-electrode burst (temporally-clustered group of spikes) during a recording in a microelectrode array (MEA) using Axion Biosystems Maestro 768 channel amplifier with the AxIS adaptive spike detector. The recordings before and after chemical treatment are used to calculate a percent change in the mean burst duration in each well.Data from the assay component CCTE_Shafer_MEA_acute_burst_duration_mean was analyzed into 1 assay endpoint. This assay endpoint, CCTE_Shafer_MEA_acute_burst_duration_mean, was analyzed in the negative analysis fitting direction relative to DMSO as the negative control and baseline of activity. Using a type of functional reporter, gain or loss-of-signal activity can be used to understand electrical activity.
Spontaneous activity in the cortical cultures was recorded using an Axion Biosystems Maestro 768 channel amplifier and Axion Integrated Studios (AxIS) v1.8 (or later) software. The amplifier recorded from all channels simultaneously (gain = 1200 x; sampling rate = 12.5 kHz/channel): raw signals were filtered with a Butterworth band-pass filter (300-5000 Hz), which filters out slower local field potentials leaving only fast potentials, i.e., "spikes", arising from extracellular currents associated with action potentials (Pine 2006; Wheeler and Nam 2011). On-line spike detection of filtered signals was conducted with the AxIS adaptive spike detector, using a threshold of 8x the root mean squared (rms) noise on each channel. Any electrodes with rms noise levels greater than 5 uV were grounded (e.g., no data were recorded). Once grounded, an electrode was grounded for the duration of the experiment. All recordings were conducted at 37 C. Wells were deemed usable if on the day of the exposure >/= 10 electrodes were active (defined as >/= 5 spikes/min). On DIV 13 or 15, a minimum of three wells from one cortical culture preparation were treated with each compound (0.03-40 uM). Prior to recording baseline activity, each mwMEA plate was placed in the Maestro at 37 C and allowed to sit for 20 min while firing rates stabilized. Baseline activity (40 min) was recorded before the addition of each compound. An additional 40 min of spontaneous activity was recorded in the presence of each compound. Changes in network parameters relative to baseline were assessed following compound treatment.
With `Cc1cc(CCN2CCN(c3nsc4ccccc34)CC2)cc2c1NC(=O)CC2(C)C`, the AC50 was 8.81 µM (active). As to `CN1CCC[C@H]1c1cccnc1`, the molecule was called inactive. Still for that read-out and setting: in the case of `CCCCCCCCCCCCN1CCCC1=O` it was “inactive”; in that of `OCCC(F)(F)C(F)(F)C(F)(F)C(F)(F)C(F)(F)C(F)(F)C(F)(F)C(F)(F)F`, “inactive”; in that of `CC[C@H](c1ccc(O)cc1)[C@@H](CC)c1ccc(O)cc1`, “inactive”. Same read-out and setting: as for `CCCCCCCCCCCCc1ccccc1S(=O)(=O)O`, the entry is “inactive”; as for `CCc1ccc(CCOc2ccc(CC3SC(=O)NC3=O)cc2)nc1` (stereo unspecified), “inactive”. On to `CN1CCN(c2ccccc2/C=C2\SCCN(c3ccc(Cl)c(Cl)c3)C2=O)CC1`, for which the AC50 was 32 µM (active). On to `CCCOc1sc(C(=O)N2CCC(c3cc(CN)ccc3F)CC2)c(C)c1Br`, for which the result was inactive.

In the case of `CN(C)C=O`, the molecule was called inactive. On to `OC1CCC(C2CCCCC2)CC1` (stereo unspecified), for which the molecule was classed as inactive. For `Oc1cc2ccccc2c2ccccc12`, the result was inactive.

Consider `NC(=O)N(O)[C@@H]1C=C[C@H](Oc2cccc(Oc3ccc(F)cc3)c2)C1`, for which the AC50 is 18.5 µM (active). The same measure, in the same setting: as for `CCC(=C(c1ccc(O)cc1)c1ccc(OCCN(C)C)cc1)c1ccccc1`, the figure is 23 µM (active).

Consider `CCCCCCCCCCCCCCCS(=O)(=O)Oc1ccccc1`, for which the result was inactive. Take `CC(C)(C)c1cc(C(C)(C)C)c(O)c(C(C)(C)C)c1`: the molecule was called inactive. As to `CC(=O)NC1(c2cccc(F)c2)CCN(CC[C@@]2(c3ccc(Cl)c(Cl)c3)CN(c3ccccc3)C(=O)CO2)CC1`, the AC50 was 1.04 µM (active). For the molecule `O=c1c(-c2ccc(O)cc2)coc2cc(O)ccc12`, the outcome was inactive.

As for `CC#C[C@]1(O)CC[C@H]2[C@@H]3CCC4=CC(=O)CCC4=C3[C@@H](c3ccc(N(C)C)cc3)C[C@@]21C`, the call was inactive.

Regarding `CC(C)CCCCCCOC(=O)CCCCC(=O)OCCCCCCC(C)C`, the molecule was called inactive. Take `O=C(O)c1ccccc1C(c1ccc(O)cc1)c1ccc(O)cc1`: the molecule was called inactive.

A word on the AC50: it is the concentration at which the activity in the assay is half-maximal.
